According to ChEMBL document CHEMBL4513216, “Probing the Open Global Health Chemical Diversity Library for Multistage-Active Starting Points for Next-Generation Antimalarials” (ACS Infect Dis, 2020):
In all, about 69,000 compounds went through this assay and about 8,600 (12%) showed an effect of 50% or more. Many of the other results were omitted from the sample, so strong results are more common in it than they were.

These compounds were tested on Plasmodium berghei (assay: Screen against P. berghei liver stage (PbLuc), transformed with Luciferase, at 10uM). Conditions: tested at 10 uM.
Format: functional, HepG2

| SMILES | INHIBITION [%] |
| --- | --- |
| CCn1nnc(NCc2cc(Br)cc(Br)c2OC)n1 | 61.1 |
| Cc1ccc(C(=O)N2CC[C@H]3[C@@H]2CCC(=O)N3c2ccccc2)cn1 | 16.8 |
| O=C(Cc1ccc(F)cc1)N1CCn2cc(Cn3cccn3)nc2C1 | 51.2 |
| c1cncc(OC[C@@]23CCC[C@@H]2CN(CC2CCOCC2)C3)c1 | 47.4 |
| CN(C)CCN1CCC2(CCN(C(=O)c3cccnc3)CC2)C1=O | -23.3 |
| O=C(NCCc1ccccn1)[C@@H]1CC[C@@H]2[C@@H](CCN2Cc2ccoc2)O1 | 59.9 |
| Cc1nn(C)c(C)c1CN(C)CC1(O)CCCN(C)C1 (centres undefined) | 5.18 |
| Cc1nc(CNCC(C)c2nc3ccccc3o2)cs1 (centres undefined) | 20 |
| O=C(Nc1cccc(CN2CCOC2=O)c1)N1CCOCC1 | 5.14 |
| N#Cc1ccc(S(=O)(=O)NC(=O)c2ccc3c(c2)COC3)cc1 | 6.61 |
| CN(CC1COc2ccccc2O1)C(=O)C1=NN(C)C(=O)CC1 (centres undefined) | 25.7 |
| CCN1CCCC(CNC(=O)C2(c3cccc(Cl)c3)CC2)C1 (centres undefined) | -2.42 |
| CN(Cc1cnc(C(C)(C)C)nc1)Cc1nc2ccc(F)cc2[nH]1 | -0.18 |
| CCOc1ccc(CC(=O)N2CCN(c3nccn3C)CC2)cc1 | 15 |
| O=C1NCCCCC1SCc1coc(-c2ccc(F)cc2)n1 (centres undefined) | 82.7 |
| CN(C)C(=O)Cn1cnc2c(Br)cccc2c1=O | -14.1 |
| O=S(=O)(Nc1ccc(Oc2ccc3c(c2)OCO3)cc1)N1CCCCC1 | 52.7 |
| O=C(CN1CCCCC1Cn1cccn1)NC1CCN(C2CC2)CC1 (centres undefined) | 26.8 |
| Fc1ccc(OCCCNC2=NCCCN2)cc1 | 35.4 |
| CN(Cc1ccc(Cl)s1)C(=O)CN(C)C1CCCc2ccccc21 (centres undefined) | 85.9 |
| Cc1nc(CSCCC(=O)NCc2ccc(-n3cncn3)nc2)cs1 | 16.8 |
| CCN1CC(C(=O)NCc2noc(Cc3ccccc3)n2)CCC1=O (centres undefined) | 17.6 |
| Clc1cc(N2CCN3CCCCC3C2)nc2[nH]ccc12 (centres undefined) | 72.2 |
| COCC(=O)N1CCO[C@H]2[C@H](OCc3cccnc3)CC[C@@H]21 | -15.7 |
| CCN1CCC2(CC1)CC(CC(=O)N(C)C)c1ccc(F)cc12 (centres undefined) | 53 |

| SMILES | INHIBITION [%] |
| --- | --- |
| CCn1nc(C)c(C(=O)N2CCC(Nc3ccc(C)nn3)CC2)c1C | 17.5 |
| COc1ccc(OC)c(C(C)NC(=O)c2nn(C)c(C)c2Br)c1 (centres undefined) | -1.84 |
| COc1cc(Br)c(CNC(C)c2nnc3n2CCC3)cc1OC (centres undefined) | 47.1 |
| CC(C)c1nc(CN(C)C(=O)C(O)c2ccc(Cl)cc2)cs1 (centres undefined) | -15.6 |
| CC1(C(N)=O)CN(CC2CCOCC2)CCO1 (centres undefined) | 26.3375 |
| COc1ccc(CNc2ncnc3c2NC(=O)CN3)cc1 | 45.8 |
| CN1CCCc2c1nc1c(c2N)CCCC1 | 7.38 |
| Cc1nc(N)ncc1C(=O)N1CCCC(CCc2ccc(F)c(F)c2)C1 (centres undefined) | 38.5 |
| O=C(c1cnccn1)N1CCc2onc(Cn3cccn3)c2C1 | 9.63 |
| Cc1nc(CN(C)C(=O)NC(C)c2ccc3c(c2)OCCO3)cs1 (centres undefined) | 31.2 |
| Fc1cccc(CN2C[C@@H]3CN(c4ncccn4)C[C@@H]3C2)c1 | 28.5 |
| O=C1CC(N(C(=O)c2ccc(F)c(F)c2)C2CC2)C(=O)N1 (centres undefined) | 15.3 |
| CC(NC(=O)NC1CCN(Cc2ccccn2)CC1)c1ccco1 (centres undefined) | 36.8 |
| CCOc1ncccc1CNC(=O)c1cccc(C)n1 | 38.25 |
| Cc1cncc(C(=O)N2CCCC(O)(CO)C2)c1 (centres undefined) | 15.1 |
| Cn1cc(CN2CC[C@H]3O[C@@H](COCc4cccnc4)CC[C@H]32)cn1 | 3.11 |
| CO[C@@H]1CC[C@H]2[C@H]1OCCN2CCOCc1ccccc1 | 4.98 |
| CCc1ccc(C(=O)NCC2CCCN2CC)o1 (centres undefined) | 31.2 |
| CC(C)NC(=O)N1CCc2nc(C(=O)NCc3ccccc3)sc2CC1 | 34.1 |
| CC(=O)c1ccc(N2CCCC(CO)(CCc3ccccc3)C2)nc1 (centres undefined) | 43.7 |
| CN1CC(c2ccccc2)CC2(CCN(C(=O)c3ccccc3)CC2)C1 (centres undefined) | 49.4 |
| Cn1nnc2cc(C(=O)N3CCC(Nc4cccnn4)CC3)ccc21 | 10 |
| CCC1=N[C@@]2(CC[C@@H]3CN(Cc4ccc(Cl)cc4)C[C@@H]32)C(=O)N1C | 50.6 |
| O=C(CCCN1CCCCC1)NC(C(=O)O)c1ccc(Cl)cc1 (centres undefined) | 6.11 |
